{"source": "PubChem BioAssay (NCATS)", "note": "Records with an inconclusive call do not appear. Calls of active or inactive are those of the source. The call rests on the fitted dose curve; in most records, active means well fitted inhibition curve with a large enough effect; inconclusive means small, poorly fitted or top-dose-only effect; inactive means flat fitted curve, though single readings scatter. On the % scale 0 is the no-effect control and ±100 the full control effect; potency means the concentration at half of the fitted maximal effect.", "data": [{"test_system": "MCC-26", "experiment": "qHTS assay to identify novel small-molecules to repurpose for Merkel cell carcinoma treatment (AID 1296009); further: nearly all actives have a fitted effect of over 60% in size", "details": "MCC and control cell lines, CellTiter-Glo viability, 72 h; series mostly up to 46 µM; activity change, negative = cytotoxicity: at the top concentration", "source_text": "MCC is a rare and aggressive neuroendocrine skin cancer with limited treatment options. Approximately 80% of MCCs have the Merkel cell polyomavirus (MCPyV) DNA integrated into the host genome (virus-positive: VP-MCC) and viral oncogenes drive oncogenesis. The remaining MCCs are virus-negative (VN-MCC) and are caused by UV mutagenesis. To identify novel treatments for VP-MCC and/or VN-MCC we screened three VP-MCC cell lines (WAGA, MKL-1, MKL-2), three VN-MCC cell lines (MCC-13, MCC-26, UISO), and four immortalized, non-transformed control cell lines (HaCaT, HEK293T, CRL7250, NIH-3T3) against ~2,400 compounds in the NCGC Pharmaceutical Collection (NPC) and ~1,900 compounds in the Mechanism Interrogation PlatE (MiPE). Using cell viability as a readout (CellTiter-Glo assay) we found both overlapping and distinct drugs that can be repurposed for the treatment of VP-MCC and VN-MCC.\nA high-throughput screen was conducted in 1536-well white flat bottom plates (Corning) on a Kalypsys robotic system. Cell lines WAGA, MKL-1, MKL-2, MCC-13, MCC-26, UISO, HaCaT, HEK293T, CRL7250, and NIH-3T3 were screened against 2 small molecule annotated drug libraries NPC and MIPE in dose response (8 and 11 pt. respectively) measuring cell viability after 72 hours of incubation. […] A 1,536 pintool (Kalypsys) was used to transfer 23 nL of compound in DMSO to the 1,536-well assay plates. After 72 hr incubation at 37 degree celsius, 2.5 uL of CellTiter-Glo (Promega) was dispensed into each well using a BiorapTR. Plates were incubated at room temperature for 10 min, transferred to a ViewLux (PerkinElmer) and the luminescence was recorded using an exposure time of 2 seconds. Relative luminescence units (RLUs) were normalized to in-plate controls (no cells as a positive (cytotoxicity) control, DMSO as negative control) and the normalized data was processed using NCATS in-house software.", "values": [{"smiles": "CC[C@H]1OC(=O)[C@H](C)[C@@H](O[C@H]2C[C@@](C)(OC)[C@@H](O)[C@H](C)O2)[C@H](C)[C@@H](O[C@@H]2O[C@H](C)C[C@H](N(C)C)[C@@H]2O)[C@](C)(O)C[C@@H](C)CN(C)[C@H](C)[C@@H](O)[C@]1(C)O", "activity change, negative = cytotoxicity": "-9.67% (inactive)"}, {"smiles": "O=c1cc(-c2ccc(O)cc2)oc2cc(O)cc(O)c12", "activity change, negative = cytotoxicity": "-2.29% (inactive)"}, {"smiles": "CCN1CCC[C@H]1CNC(=O)c1cc(S(N)(=O)=O)ccc1OC", "activity change, negative = cytotoxicity": "9.1% (inactive)"}, {"smiles": "OC[C@@H](O)[C@H](O)[C@H](O)[C@@H](O)CO", "Potency": "inactive"}, {"smiles": "N#CC1(c2ccc(NC(=O)c3cccnc3NCc3ccncc3)cc2)CCCC1", "activity change, negative = cytotoxicity": "-9.32% (inactive)"}, {"smiles": "CC1(C)CCC2=C(O1)c1ccccc1C(=O)C2=O", "activity change, negative = cytotoxicity": "-0.292% (inactive)"}, {"smiles": "CCC(=O)NC[C@H](Cc1ccc(OCCc2nc(-c3ccccc3)oc2C)cc1)NC(C)=CC(=O)c1ccc(C(F)(F)F)cc1", "activity change, negative = cytotoxicity": "-18.6% (inactive)"}, {"smiles": "C[C@]12CC[C@@H]3c4ccc(O)cc4C[C@@H](CCCCCCCCCS(=O)CCCC(F)(F)C(F)(F)F)[C@H]3[C@H]1CC[C@H]2O", "note": "(stereo not given in full)", "activity change, negative = cytotoxicity": "-2.56% (inactive)"}, {"smiles": "NC(=O)NN=Cc1ccc([N+](=O)[O-])o1", "activity change, negative = cytotoxicity": "-5.32% (inactive)"}, {"smiles": "CCNc1cc(NC2CCC(O)CC2)nc(Nc2ccc3c(ccn3Cc3ccccc3)c2)n1", "note": "(stereo not given)", "activity change, negative = cytotoxicity": "-1.49% (inactive)"}, {"smiles": "COc1cc2ncnc(-n3nc(-c4ccccn4)nc3N)c2cc1OC", "activity change, negative = cytotoxicity": "-8.21% (inactive)"}, {"smiles": "COc1ccc(-n2c(C)c([N+](=O)[O-])c3ccc(O)cc32)cc1", "activity change, negative = cytotoxicity": "0.352% (inactive)"}, {"smiles": "C=CCc1ccc(O)c(-c2ccc(O)c(CC=C)c2)c1", "activity change, negative = cytotoxicity": "-16.2% (inactive)"}, {"smiles": "Cc1c(NC(=O)c2ccc(C(C)(C)C)cc2)cccc1-c1cn(C)c(=O)c(Nc2ccc(C(=O)N3CCOCC3)cc2)n1", "activity change, negative = cytotoxicity": "-5.39% (inactive)"}, {"smiles": "CCCCCNC(=O)N1CCC(CN(Cc2ccc(Cl)cc2)Cc2ccc([N+](=O)[O-])s2)C1", "note": "(stereo not given)", "activity change, negative = cytotoxicity": "-0.0056% (inactive)"}, {"smiles": "COc1ccc2cc(-c3nc(-c4ccc(S(C)=O)cc4)[nH]c3-c3ccncc3)ccc2c1", "note": "(stereo not given)", "activity change, negative = cytotoxicity": "-5.57% (inactive)"}, {"smiles": "COc1cc(N2CCC(N3CCN(C)CC3)CC2)ccc1Nc1ncnc(Nc2ccccc2S(=O)(=O)C(C)C)n1", "Potency": "11.8 µM (active)"}, {"smiles": "O=C(Nc1cc(Cl)cc2c1[nH]c1cnccc12)c1cccnc1", "activity change, negative = cytotoxicity": "-5.26% (inactive)"}, {"smiles": "O=c1cc(CN2CCOCC2)occ1OCCCCCSc1ccnc2cc(C(F)(F)F)ccc12", "activity change, negative = cytotoxicity": "0.731% (inactive)"}, {"smiles": "CCOC1OC(=O)C[C@H]1NC(=O)[C@@H]1CCCN1C(=O)[C@@H](NC(=O)c1ccc(N)c(Cl)c1)C(C)(C)C", "note": "(stereo not given in full)", "activity change, negative = cytotoxicity": "1.43% (inactive)"}, {"smiles": "CC(C)=CC[C@@H](O)C1=CC(=O)c2c(O)ccc(O)c2C1=O", "activity change, negative = cytotoxicity": "-0.0488% (inactive)"}, {"smiles": "COCCOc1nc(-c2ccc(Cl)c(Cl)c2)n(-c2ccc(NC(=O)CCl)cc2)n1", "activity change, negative = cytotoxicity": "-10.6% (inactive)"}, {"smiles": "CC(C)C(=O)Oc1ccc(CO)cc1[C@H](CCN(C(C)C)C(C)C)c1ccccc1", "activity change, negative = cytotoxicity": "-2.69% (inactive)"}, {"smiles": "NC(=O)c1cccc2[nH]c(-c3ccc([C@H]4CCCN4)cc3F)nc12", "activity change, negative = cytotoxicity": "-18.3% (inactive)"}, {"smiles": "O=C(O)c1ccc(-c2c[nH]c3ncc(-c4ccccc4)cc23)cc1C1CCCC1", "activity change, negative = cytotoxicity": "2.53% (inactive)"}, {"smiles": "C[C@H](NC(=O)c1sccc1OCc1ccc(Cl)cc1)c1ccccc1", "activity change, negative = cytotoxicity": "-6.8% (inactive)"}, {"smiles": "NS(=O)(=O)c1cccc2c1C(=O)c1cccc(O)c1C2=O", "Potency": "0.833 µM (active)"}, {"smiles": "C=C1C(=O)OC(CCCCCCCC)C1C(=O)O", "note": "(stereo not given)", "activity change, negative = cytotoxicity": "0.533% (inactive)"}, {"smiles": "COc1cc(O)c2c(c1)C(=O)c1cc(C)cc(O)c1C2=O", "activity change, negative = cytotoxicity": "-0.472% [at 16.1 µM] (inactive)"}, {"smiles": "NC(CO)(CO)CCc1ccc(Sc2cccc(OCc3ccccc3)c2)cc1Cl", "activity change, negative = cytotoxicity": "-6.87% (inactive)"}, {"smiles": "Cc1nnc(C(C)C)n1C1C[C@H]2CC[C@@H](C1)N2CC[C@H](NC(=O)C1CCC(F)(F)CC1)c1ccccc1", "note": "(stereo not given in full)", "activity change, negative = cytotoxicity": "-1.24% (inactive)"}, {"smiles": "COc1cc2nc(-c3ccc(N4CCN(C)CC4)cc3)nc(NCCN3CCOCC3)c2cc1OC", "Potency": "9.35 µM (active)"}, {"smiles": "NC(=O)c1ccc2nc(-c3ccc(Oc4ccc(Cl)cc4)cc3)[nH]c2c1", "activity change, negative = cytotoxicity": "-19% (inactive)"}, {"smiles": "COc1ccc(C2CC(c3ccccc3)=NN2c2ccc(S(N)(=O)=O)cc2)cc1", "note": "(stereo not given)", "activity change, negative = cytotoxicity": "-6.53% (inactive)"}, {"smiles": "CC(C)(C)C(=O)Oc1ccc2c(c1)nc(NC(=O)c1cccc([N+](=O)[O-])c1)n2CCCO", "activity change, negative = cytotoxicity": "-1.93% (inactive)"}, {"smiles": "CC(C)OC(=O)CCCC=CC[C@@H]1[C@H](C=C[C@@H](O)COc2cccc(C(F)(F)F)c2)[C@H](O)C[C@@H]1O", "activity change, negative = cytotoxicity": "-19.5% (inactive)"}, {"smiles": "CC(C)(C(=O)NCC(F)(F)C(F)(F)F)C(=O)N[C@@H]1C(=O)Nc2ccccc2-c2ccccc21", "activity change, negative = cytotoxicity": "-14.3% (inactive)"}, {"smiles": "Clc1cc(Cl)cc(CNc2ncncc2-c2ccc3c(c2)OCO3)c1", "activity change, negative = cytotoxicity": "-0.0367% (inactive)"}, {"smiles": "CN[C@@H](C)C(=O)N[C@H]1CN(C(=O)CC(C)C)CC[C@H]2CC[C@@H](C(=O)NC(c3ccccc3)c3ccccc3)N2C1=O", "activity change, negative = cytotoxicity": "3.68% (inactive)"}, {"smiles": "COc1cc(N2CCC(N3CCN(C)CC3)CC2)ccc1Nc1ncc(Cl)c(Nc2ccccc2S(=O)(=O)C(C)C)n1", "Potency": "5.9 µM (active)"}]}]}
